Assay results: PubChem BioAssay AID1159580 (chemical genetic matrix, 2015)
Where “and” joins values, the source holds several entries; their conditions need not be identical. Identical values can stand only once. Among all 5,500 compounds or so, about 2,000 (36%) were called active. Not shown: some 18% with an inconclusive outcome. Cut-off read from the data, not from the text of the source: active = normalized growth mostly below about 0.91 (no sharp cut-off); inconclusive = no clear call, values can overlap the other calls; inactive = mostly above about 0.92. The list shows a part of the results.

Experiment: chemical genetic growth profiling, strain panel (AID 1159580);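 note: tested at 20 µM; growth read once vehicle control cultures reached saturation at 30 °C; 1 = growth at the plate median or of vehicle wells; lower values mean less growth of the strain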
Settings: S. cerevisiae deletion strains, growth OD

Measured: normalized growth

CCc1ccc2c(O)c3c(cc2c1C(=O)OC)C(=O)c1c(O)ccc(O)c1C3=O
inactive: locus YAL013W, strain DEP1, stronger effect = lower value 0.989 | locus YAL021C, strain ccr4, stronger effect = lower value 0.963 | locus YAL026C, strain drs2, stronger effect = lower value 0.915 | locus YAL030W, strain snc1, stronger effect = lower value 0.992 | locus YBL061C, strain skt5, stronger effect = lower value 0.975 | locus YBR009C, strain hhf1, stronger effect = lower value 0.981 | locus YBR021W, strain FUR4, stronger effect = lower value 1.02 | locus YBR023C, strain chs3, stronger effect = lower value 0.975 | locus YBR171W, strain sec66, stronger effect = lower value 0.97 | locus YBR229C, strain ROT2, stronger effect = lower value 0.956 | locus YBR231C, strain swc5, stronger effect = lower value 0.997 | locus YBR279W, strain paf1, stronger effect = lower value 0.99 | locus YCL011C, strain gbp2, stronger effect = lower value 0.984 | locus YCL016C, strain dcc1, stronger effect = lower value 0.988 | locus YCL029C, strain bik1, stronger effect = lower value 0.975 | locus YCL069W, strain vba3, stronger effect = lower value 0.981 | locus YCR088W, strain abp1, stronger effect = lower value 0.981 | locus YDL005C, strain med2, stronger effect = lower value 0.997 | locus YDL035C, strain GPR1, stronger effect = lower value 0.984 | locus YDL040C, strain nat1, stronger effect = lower value 1 | locus YDL074C, strain BRE1, stronger effect = lower value 1.03 | locus YDL101C, strain DUN1, stronger effect = lower value 0.978 | locus YDL134C, strain PPH21, stronger effect = lower value 0.964 | locus YDL185W, strain tfp1, stronger effect = lower value 0.978 | locus YDL192W, strain arf1, stronger effect = lower value 0.958 | locus YDR001C, strain nth1, stronger effect = lower value 0.972 | locus YDR069C, strain doa4, stronger effect = lower value 0.909 | locus YDR101C, strain arx1, stronger effect = lower value 1.02 | locus YDR137W, strain rgp1, stronger effect = lower value 0.91 | locus YDR159W, strain sac3, stronger effect = lower value 0.944 | locus YDR162C, strain NBP2, stronger effect = lower value 0.935 | locus YDR195W, strain ref2 0.962 | locus YDR297W, strain sur2, stronger effect = lower value 0.98 | locus YDR318W, strain mcm21, stronger effect = lower value 0.951 | locus YDR334W, strain swr1, stronger effect = lower value 0.923 | locus YDR335W, strain msn5, stronger effect = lower value 0.971 | locus YDR388W, stronger effect = lower value 0.978 | locus YDR392W, strain spt3, stronger effect = lower value 0.926 | locus YDR502C, strain sam2, stronger effect = lower value 0.974 | locus YEL003W, strain gim4, stronger effect = lower value 0.996 | locus YEL037C, strain rad23, stronger effect = lower value 0.977 | locus YEL061C, strain CIN8 (second series), stronger effect = lower value 0.97 | locus YEL061C, strain CIN8, stronger effect = lower value 0.978 | locus YER015W, strain faa2, stronger effect = lower value 0.974 | locus YER016W, strain bim1, stronger effect = lower value 0.986 | locus YER110C, stronger effect = lower value 0.979 | locus YER111C, strain swi4, stronger effect = lower value 0.927 | locus YER155C, strain BEM2 (second series), stronger effect = lower value 0.909 | locus YER155C, strain BEM2, stronger effect = lower value 1 | locus YER167W, strain BCK2, stronger effect = lower value 0.987 | locus YGL078C, strain dbp3, stronger effect = lower value 1.01 | locus YGL086W, strain mad1, stronger effect = lower value 0.987 | locus YGL167C, strain pmr1, stronger effect = lower value 0.979 | locus YGL173C, strain kem1, stronger effect = lower value 0.972 | locus YGL227W, strain vid30, stronger effect = lower value 1 | locus YGL240W, strain doc1, stronger effect = lower value 0.978 | locus YGL248W, strain PDE1, stronger effect = lower value 0.955 | locus YGL253W, strain hxk2, stronger effect = lower value 0.982 | locus YGR135W, strain pre9, stronger effect = lower value 0.94 | locus YGR252W, strain gcn5, stronger effect = lower value 0.977 | locus YHR013C, strain ard1, stronger effect = lower value 0.996 | locus YHR027C, strain rpn1, stronger effect = lower value 0.994 | locus YHR030C, strain SLT2, stronger effect = lower value 0.986 and 0.951 | locus YHR079C, strain IRE1 (second series), stronger effect = lower value 0.997 | locus YHR079C, strain IRE1, stronger effect = lower value 0.954 | locus YHR094C, strain hxt1, stronger effect = lower value 0.978 | locus YHR129C, strain ARP1, stronger effect = lower value 0.978 | locus YHR142W, strain chs7, stronger effect = lower value 0.879 | locus YHR200W, strain rpn10, stronger effect = lower value 0.963 | locus YIL066C, strain RNR3, stronger effect = lower value 0.966 | locus YIL073C, strain SPO22, stronger effect = lower value 1.03 | locus YIL125W, strain kgd1, stronger effect = lower value 0.989 | locus YIR030C, strain dcg1, stronger effect = lower value 0.998 | locus YJL092W, strain hpr5, stronger effect = lower value 0.976 | locus YJL095W, strain BCK1 (second series), stronger effect = lower value 0.973 | locus YJL095W, strain BCK1, stronger effect = lower value 0.928 and 0.964 | locus YJL115W, strain asf1, stronger effect = lower value 0.966 | locus YJL129C, strain trk1, stronger effect = lower value 0.986 | locus YJL134W, strain LCB3, stronger effect = lower value 0.99 | locus YJL154C, strain vps35, stronger effect = lower value 0.987 | locus YJL164C, strain tpk1, stronger effect = lower value 0.968 | locus YJL166W, strain qcr8, stronger effect = lower value 0.961 | locus YJL168C, strain set2, stronger effect = lower value 0.982 | locus YJL187C, strain SWE1 (second series), stronger effect = lower value 0.959 | locus YJL187C, strain SWE1, stronger effect = lower value 0.98 | locus YJR043C, strain POL32, stronger effect = lower value 0.979
active: locus YFR010W, strain ubp6, stronger effect = lower value 0.874
